Source: PubChem BioAssay AID1845 (The Scripps Research Institute Molecular Screening Center, 2009)
In all, about 290,000 compounds went through this assay and about 490 (0.17%) were called active. For the sample, actives were picked, then their nearest neighbours and some compounds at random. Values without a mark were called inactive. No stated cut-off is given here; in the data, active means inhibition above about 37%; inactive means the rest.

Assay: DNA intercalator displacement agents – biochemical, FID fluorescence, artefact control for HCV NS3 helicase inhibitor project, primary screen (AID 1845);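 further: 0% = vehicle and 100% = reference compound; higher means more ethidium bromide displaced from hairpin DNA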
Conditions: DNA fluorescent intercalator displacement, at 7.9 µM, active compounds read high

Structure (SMILES) | inhibition
CC(=O)c1cc(CN2CCC(n3nccc3NC(=O)c3ccccc3Cl)CC2)cs1 | -5.43%
CCN(CC(=O)Nc1ccccc1OC)C(=O)Cn1cnc2ccccc2c1=O | -5.22%
CCOc1ccc(NC(=O)c2ccc(NC(=O)C3CCCO3)cc2)cc1 (stereo not given) | -28.7%
Cc1ccc(S(=O)(=O)NC2CCCCCC2)cc1C(N)=O | -7.28%
Cc1ccc(C(=O)N/C(=C/c2ccc(-c3cccc([N+](=O)[O-])c3)o2)C(=O)NCCCN(C)C)cc1 | 41.5% (active)
CC(C)[C@@H](NC(=O)OC(C)(C)C)C(=O)NCC1CCC(C(=O)N[C@@H](Cc2ccccc2)C(=O)O)CC1 (stereo not given in full) | -37.5%
c1ccc2cc3c(NCCN4CCOCC4)ccnc3cc2c1 | 63.9% (active)
N#C/C(=C\c1ccc(-c2cccc([N+](=O)[O-])c2)o1)C(=O)NCCN1CCOCC1 | 6.61%
CC(CCc1ccc(O)cc1)NCc1ccc(Cl)cc1Cl (stereo not given) | 12.2%
O=C(CNC(=O)[C@@H]1Cc2ccccc2CN1)NC1CCCCC1 | 0.62%
CCC1CCCCN1CCCNC(=O)C1CCC(Cn2c(=O)[nH]c3ccccc3c2=O)CC1 (stereo not given) | 2.92%
COc1ccccc1NC(=O)CCC(=O)OC(C)C(=O)c1ccccc1 (stereo not given) | -17.2%
NC(=O)C1CCN(Cc2nc3c(Br)cc(Br)cc3c(=O)[nH]2)CC1 | -3.04%
Cc1c2cnn(CC(=O)NCc3ccccn3)c(=O)c2c(C)n1Cc1ccc(Cl)cc1 | -39%
CCc1ccc(-c2cc(C(=O)NN3CCN(C)CC3)c3ccccc3n2)cc1 | 16.5%
Cn1c(=O)n(C)c2cc(S(=O)(=O)Nc3ccc(F)cc3)ccc21 | -0.97%
COC(=O)C1(C)NC(c2ccc(F)cc2)C2C(=O)N(c3ccccc3)C(=O)C21 (stereo not given) | 0.11%
COC(=O)c1c(NC(=O)C(=O)N2CCCCC2)sc2c1CC(C)(C)OC2 | -42.8%
COc1ccc(CC(=O)NC2CCSc3ccccc32)cc1OC (stereo not given) | -19.9%
O=C(N/N=C/c1ccc(OCC2COCCO2)cc1)c1ccc(Br)cc1 (stereo not given) | -19.9%
O=C(O)CC(c1ccccc1F)N1Cc2ccccc2C1=O (stereo not given) | -5.32%
C=CCN(Cc1nc(-c2cc(OC)c3c(c2)OCO3)oc1C)C1CCS(=O)(=O)C1 (stereo not given) | -27.8%
COc1ccc(CC(=O)N/N=C(\C)c2ccccn2)cc1 | -6.95%
Cc1cc([N+](=O)[O-])ccc1NC(=O)c1ccc(NC(=O)C(C)C)cc1 | -1.34%
COc1ccc2cc(C(=O)C3CCCN(C(=O)c4sc(C)nc4C)C3)ccc2c1 (stereo not given) | -47.1%
CCN(C(=O)CN1C(=O)/C(=C/c2ccc(F)cc2)SC1=S)C1CCS(=O)(=O)C1 (stereo not given) | -43.9%
CCCCc1nc(SCC(=O)Nc2nnc(C(C)C)s2)n[nH]1 | -16.5%
CCN(CC(=O)NCc1cccs1)C(=O)c1cccc(S(=O)(=O)Nc2ccccc2OC)c1 | -11.7%

Structure (SMILES) | inhibition
Cc1ccc(C(=O)N/C(=C\c2cn(S(=O)(=O)N(C)C)c3ccccc23)C(=O)N2CCCC2)cc1 | -52.8%
CCOC(=O)c1c(NC(=O)C2CCN(S(=O)(=O)c3ccc(Cl)cc3)CC2)sc2c1CCCC2 | 43.9% (active)
COc1ccc(-c2noc(CCCC(=O)NC3CCCC3)n2)cc1OC | -34.4%
C/C(=N\Nc1cccc(C(=O)O)c1)c1ccc2c(c1)Nc1ccccc1S2 | -16.1%
Cc1cc(O)c(C(=O)/C=C/c2c(F)c(F)c(F)c(F)c2F)c(=O)o1 | -15.9%
CCC1CCCCN1CCCNC(=O)c1cc2c(Cl)nc3ccccc3c2s1 (stereo not given) | 43.6% (active)
Cc1cccc(NC(=O)CCN2CC(C)CC(C)C2)c1 (stereo not given) | 6.82%
Cc1ccn(CCC(=O)N2c3ccccc3CC2C)n1 (stereo not given) | -9.3%
COc1ccccc1N(CC(=O)Nc1ccccc1C(=O)N1CCCC1)S(C)(=O)=O | -10.3%
CC(=N\NC(=O)c1cc(Br)ccc1O)/C(=N/O)C(=O)Nc1ccccc1 | -11.2%
NC(=O)C1CC(=O)N(c2ccc(OCC(=O)NCc3ccccc3)cc2)C1 (stereo not given) | -4.26%
CC(C)c1cc(C(=O)N/N=C/C(Br)=C/c2ccccc2)n[nH]1 | -26.4%
OC(CN=c1sc2ccccc2n1CC(O)COc1ccccc1)COc1ccccc1 (stereo not given) | -11.1%
Cc1c2cnn(CC(=O)NCCCN3CC(C)CC(C)C3)c(=O)c2c(C)n1Cc1ccc(Cl)cc1 (stereo not given) | 37.1% (active)
O=C(O)CCCN1C(=O)C2C3c4ccccc4C(c4ccccc43)[C@@H]2C1=O (stereo not given in full) | -12.3%
COc1ccc(NC(=O)NNC(=O)COc2cc(C)c(Cl)c(C)c2)c(OC)c1 | -28%
O=C(CSc1nc2nccnc2c(=O)n1Cc1cccs1)Nc1ccccc1F | -11.4%
CCC(C(=O)NCCC(C)C)N(Cc1ccccc1Cl)C(=O)c1snc(C(N)=O)c1N (stereo not given) | -29.9%
CCc1c(C)c2ccc(OC3CCCCC3=O)cc2oc1=O (stereo not given) | -19.1%
COc1cccc(CNc2nc(C(F)(F)F)nc3ccccc23)c1 | -5.57%
CN1CCN(S(=O)(=O)c2cccc(C(=O)Nc3cccc(S(N)(=O)=O)c3)c2)CC1 | 12.4%
CN(CC(=O)Nc1c(Cl)cccc1Cl)C(=O)CNC(=O)C1CCCCC1 | -9.61%
O=C(c1ccc[nH]c1=S)N1CCN(S(=O)(=O)c2ccc(Br)cc2Cl)CC1 | -16.3%
CN(C)c1nc(Nc2ccc(Cl)c(Cl)c2)nc(N(C)C)n1 | -4.12%
CCc1ccc(C(CNc2nc(C(F)(F)F)nc3ccccc23)N(C)C)cc1 (stereo not given) | 39.5% (active)
COc1cccc(NC(=O)N2C3CCCC2CC(NC(C)=O)C3)c1 (stereo not given) | -3.46%
COCCCN1C(=O)C(=O)/C(=C(/O)c2ccc(S(=O)(=O)N3CCOCC3)cc2)C1c1ccc(F)cc1 (stereo not given) | -50.7%
